# High-throughput results (PubChem)
# POLK inh – qHTS for Inhibitors of Polymerase Kappa | actives 0.53% (n = 400,000) | DNA polymerase kappa (Homo sapiens), Q9UBT6 | AID 588579, 2011 | purified Pol kappa, fluorescent DNA synthesis assay, 10 min | Potency, µM (highest dose often 107 µM), for the others: top-dose activity, negative = inhibition, actives largely listed as inhibitors; note: potency is the fitted concentration of half-maximal effect; % is set by controls: 0 for no effect and ±100 for the full control effect
#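 Pol kappa 10 nM + cpd, 15 min RT; start w/ substrate 50 nM final; fluorescence kinetic read, 0 and 10 min. Neg ctrl: buffer, no enzyme.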
# PI5P4K alpha inh – qHTS for Inhibitors of phosphatidylinositol 5-phosphate 4-kinase (PI5P4K). Phosphatidylinositol 5-phosphate 4-kinase type-2 alpha (Homo sapiens), P48426. PI5P4Kalpha enzyme, ADP-Glo luminescence, 60 min; hits give low values. max response, %. actives 1.2% (n = 330,000). AID 652105, 2013; active = max response of -50% or lower; inconclusive = between -30% and -50%; inactive = -30% or higher; note: value at the top dose of about 77 µM; % is set by controls: 0 for no effect and ±100 for the full control effect
#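 Enzyme plus substrate dispensed, test compounds pinned in, then ATP (5 microM final) added. After 60 min at RT, ADP-Glo reagent 1 for 45 min and reagent 2 for 30 min preceded luminescence imaging.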
# Pol eta inh – qHTS for Inhibitors of Polymerase Eta; recombinant Pol eta, fluorescent DNA replication assay; Potency, µM (series often up to 114 µM), for inactives: top-dose activity change, negative = inhibition, actives largely listed as inhibitors; actives 1.2% (n = 390,000); note: potency is the fitted concentration of half-maximal effect; % is set by controls: 0 for no effect and ±100 for the full control effect
#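 Pol eta at 10 nM preincubated with compounds 15 min at room temperature; reaction started with fluorescent substrate (50 nM final) and read kinetically at 0 and 10 min.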
# POLI inh – qHTS for Inhibitors of Polymerase Iota; DNA polymerase iota (Homo sapiens), Q9UNA4; Pol iota fluorescent replication assay, 10 min; Potency, µM (doses to about 115 µM), inactives show at the highest dose activity, negative = inhibition, actives largely listed as inhibitors; actives 1% (n = 390,000); AID 588590, 2011; note: potency is the fitted concentration of half-maximal effect
#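 Fluorescent replication assay read twice, at 0 min and 10 min after adding 50 nM (final) substrate. Enzyme (10 nM) and compounds were first incubated 15 min at room temperature; enzyme-free buffer wells were negative controls.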
# Pol beta inh – qHTS Assay for Inhibitors of DNA Polymerase Beta; Pol beta primer extension/strand displacement, fluorescence kinetic; Potency, µM (doses to about 114 µM), for the others: at the highest dose activity change, negative = inhibition, usual class: inhibitors; actives 1.3% (n = 340,000); note: potency is the fitted concentration of half-maximal effect; % is set by controls: 0 for no effect and ±100 for the full control effect
#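 Curves were derived by four-parameter Hill fits of normalized qHTS data. The kinetic fluorescent primer-extension read was taken at 0 and 10 min after 50 nM substrate, following a 15 min room-temperature preincubation of 10 nM enzyme with compounds.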
# PI4K2A block – qHTS for small molecular inhibitors of PI4K2A. Phosphatidylinositol 4-kinase type 2-alpha (Homo sapiens), Q9BTU6. actives 0.13% (n = 420,000). purified PI4K2A, ADP-Glo luminescence, 1 h; hits give low values. activity change, negative = inhibition, % at 76.9 µM; in the data active = activity change below about -50%; inconclusive = mostly about -30% to -49%;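 note: -100% = wells without enzyme as full effect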
# Target sequence (Q9BTU6 whole entry, looked up): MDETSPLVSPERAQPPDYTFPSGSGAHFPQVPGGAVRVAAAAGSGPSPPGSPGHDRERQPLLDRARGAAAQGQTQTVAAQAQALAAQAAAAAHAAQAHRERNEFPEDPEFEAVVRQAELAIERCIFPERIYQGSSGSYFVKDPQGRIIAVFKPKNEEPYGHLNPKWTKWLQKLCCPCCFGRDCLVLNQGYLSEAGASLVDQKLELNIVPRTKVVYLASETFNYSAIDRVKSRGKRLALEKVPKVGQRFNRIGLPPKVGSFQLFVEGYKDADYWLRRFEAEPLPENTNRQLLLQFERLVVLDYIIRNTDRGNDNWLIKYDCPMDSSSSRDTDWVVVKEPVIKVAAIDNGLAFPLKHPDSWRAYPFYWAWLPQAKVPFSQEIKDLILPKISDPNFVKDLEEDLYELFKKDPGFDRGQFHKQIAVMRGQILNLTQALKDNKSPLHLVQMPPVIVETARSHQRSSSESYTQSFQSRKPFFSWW
#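 Compounds are screened against recombinant PI4K2A using PI as substrate and ATP, the latter dispensed at 300 microM. Reactions run one hour at ambient temperature before ADP-Glo detection; full inhibition defined by wells lacking enzyme.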
# An asterisk follows results filed as active; ? = inconclusive; . = no result given; ! = a repeat was not active; [ ] = remark or other dose. Compounds with a hit are over-represented: about 2.8% of the library has one in this group of screens. Unless noted, calls come from the whole dose curve; as a rule, active = well fitted inhibition curve with a large enough effect; inconclusive = small, poorly fitted or top-dose-only effect, or another doubt; inactive = no such curve, though single readings can be large or run the other way.
SMILES,POLK inh,PI5P4K alpha inh,Pol eta inh,POLI inh,Pol beta inh,PI4K2A block
O=c1c2ccccc2nc(N/N=C/c2c(O)ccc3ccccc23)n1O,?,-78*,?,?,6%,-2
Oc1cc(O)c2c(c1)O[C@H](c1ccc(O)c(O)c1)[C@H](O)C2,89µM*!,-2,-6%,89µM*,3%,1
O=C1NC(=Nc2ccc(O)cc2)S/C1=C\C=C\c1ccco1,-44%,?,32µM*,?,20µM*,?
CCCCCn1nnnc1C1(C)CCCCC(=O)N1Cc1ccco1 (stereo not drawn),.,.,.,.,.,-1
Cc1nnc(Sc2cc(C(=O)NCc3ccco3)c3ccccc3n2)s1,-12%,-12,?,?,22µM*,-3
Cc1cccc(C)c1-n1nnnc1C(c1ccnc2ccccc12)N(C)Cc1ccccc1 (stereo not drawn),.,5,.,.,.,-1
CCOC(=O)N1CCN(C(=O)C[C@H]2C[C@@]3(C(=O)OC)C(=C[C@H](C(C)C)O[C@@H]3C3CC3)N(CCC3=CCCCC3)C2=O)CC1,.,.,.,.,.,-2
CCn1c(SCC(=O)Nc2oc(-c3ccccc3)c(-c3ccccc3)c2C#N)nnc1-c1ccco1,-17%,-24,-16%,-6%,4%,6
O=C(/C=C/c1ccco1)OCc1nnc(-c2ccc(Cl)cc2)o1,-22%,-29,-12%,?,35µM*,3
O=C(NCCc1ccccc1)c1ccc2nc(-c3ccco3)c(-c3ccco3)nc2c1,?,-63*,?,?,7.9µM*,-24
O=Cc1coc2c(ccc3ccccc32)c1=O,.,.,.,.,79µM*,.
O=C(O)c1cccc(NC(=O)c2ccc3c(c2)C(=O)N(c2cccc([N+](=O)[O-])c2)C3=O)c1,2%,?,?,-2%,2%,-1
COC(=O)C1=C2SC(C)C(=O)N2C(N)=C(C#N)C1c1ccc(OC)c(OC)c1 (stereo not drawn),-14%,-58*,-10%,11%,53%,-9
COc1ccc(-c2ccc(C3C4C=CCC(C)C4C(=O)N3Cc3ccccc3)c(F)c2)cc1OC (stereo not drawn),-2%,.,.,4%,.,.
Cc1cccc(C(=O)NCC(=O)OCC(=O)c2ccc3ccccc3c2)c1,-4%,.,.,32%,.,.
Cc1ccccc1CN1CCCCC(NC(=O)c2cc(-c3ccccc3)no2)C1=O (stereo not drawn),.,.,.,.,.,-2
CC(=O)Nc1cccc(OCC(=O)Nc2sccc2C(N)=O)c1,-31%,-7,?,50µM*,0%,7
Cn1c(N)c(C(=O)COC(=O)c2cc(-c3ccco3)nc3ccccc23)c(=O)n(Cc2ccccc2)c1=O,.,.,.,.,20µM*,.
OC1c2ccccc2N=C2CCCN21 (stereo not drawn),12%[60.1 µM],.,.,.,.,.
C=C[C@@H]1c2cc(C)ccc2N(S(=O)(=O)c2ccc(C)cc2)[C@H](c2ccc(C(=O)OC)cc2)C1(C#N)C#N,-4%,.,.,12%,.,.
Cc1nc2ccccc2c(=O)n1/N=C/c1c(O)ccc2oc3c(c12)CCCC3,1%,7,-8%,89µM*,4%,-5
O=C(NCc1nc2ccccc2n1Cc1ccccc1Cl)c1ccccc1,-3%,.,-3%,21%,13%,2
N#Cc1c(N2CCCC(O)C2)nc(N)c2c(N)nc3c(c12)CC(=O)N3C12CC3CC(CC(C3)C1)C2 (stereo not drawn),-33%,.,-7%,?,-16%,?
NC(N)=N/N=C/c1ccc(OCc2ccccc2)c(OCc2ccccc2)c1,-15%,-4,-22%,37%,79µM*,-1
Cc1cccc(N(Cc2cc(=O)[nH]c3ccccc23)C(=O)CCl)c1,-6%,-16,45µM*,?,?,1
SMILES,POLK inh,PI5P4K alpha inh,Pol eta inh,POLI inh,Pol beta inh,PI4K2A block
Oc1ccc(Br)cc1C1C=C(c2ccc3c(c2)OCO3)NC(c2ccc(F)c(Br)c2)N1 (stereo not drawn),4%,.,.,13µM*,.,.
CCOc1ccc(Br)cc1S(=O)(=O)NCC(c1ccc(OC)cc1)N1CCOCC1 (stereo not drawn),2%,5,-10%,-24%,.,-4
CC(C)c1ccc(NC(=O)Cn2c(=O)oc3cc(S(=O)(=O)N4CCCC4)ccc32)cc1,-5%,.,-10%,2%,-9%,-8
Cc1ccccc1CSCC(=O)NC(=O)NCc1ccco1,?,.,?,32µM*,11µM*,-23
CCC(C)C(NC(=O)OC(C)(C)C)C(=O)NC1COC2CC(n3ccc(=O)[nH]c3=O)OC12 (stereo not drawn),2%,.,.,?,.,.
COc1ccccc1CN(C)C(=O)C1CCCN(c2nc3ccccc3o2)C1 (stereo not drawn),.,.,.,.,.,-4
COc1ccc(CNC(=O)CN(C)c2nn3c(=O)cc(C)nc3s2)cc1,-18%,.,2%,-11%,1%,4
Cc1ccnc(NC(=O)CCC(=O)c2cccs2)c1,?,?,?,20µM*,.,-12
CS(=O)(=O)c1ccccc1NC(=O)COc1ccccc1C(=O)Nc1ccccc1,-29%,.,.,?,.,.
CC(=O)NN1C(=O)/C(=C\c2ccc(Br)o2)SC1=S,?,-2,25µM*,?,28µM*,-6
COc1cc(/C=C2\SC(=S)N(NC(=O)c3cccnc3)C2=O)ccc1O,?,-23,?,16µM*,?,-9
Nc1ccc2cccc(O)c2c1,79µM*,-80*,22µM*,13µM*,.,-26
Cc1ccc(-n2nc3c(N4CCC(C(=O)NCc5ccccc5C)CC4)nnc(C)c3c2C)cc1,2%,5,50µM*,?,89µM*,-8
CC(C)N=c1scc(-c2cccs2)n1/N=C/c1ccc(O)c(O)c1O,?,-60*,?,?,2.2µM*,-5
O=C(CN(CC1CCCO1)C(=O)CCC(=O)Nc1ccccn1)NCC1CCCO1 (stereo not drawn),-2%,-7,-14%,19%,18%,10
O=C(NCCN1C(=O)S/C(=C/c2cccnc2)C1=O)c1ccc(S(=O)(=O)N2CCCC2)cc1,-4%,0,?,-7%,.,-4
Cc1cccc(Nc2nnc(SCC(=O)Nc3ccc(C(=O)O)cc3)s2)c1,-6%,-19,-12%,103%,73%,-2
Cc1ccc(C)n1-c1ccc(-c2ccn[nH]2)cc1,0%,0,-12%,86%,22µM*,2
O=C(N/N=C/c1cc(Br)c(Br)o1)c1cccnc1,?,?,11µM*,?,32µM*,-1
N#CC1(NC(=O)COC(=O)/C=C/c2ccc3ccccc3n2)CCCCC1,?,?,?,45µM*,13µM*,-6
Cn1c(CCNC(=O)C(C)(C)C)nc2ccccc21,-5%,3,25µM*,12%,43%,0
